Screens (PubChem)
Compounds with a hit are over-represented: about 4.6% of the library has one in this group of screens.
D1 antagonist = Antagonist of Human D 1 Dopamine Receptor: qHTS. HEK293 TREx D1 cells, calcium flux, dopamine EC80; active compounds read low. activity change, negative = inhibition, % at 10 µM. actives 3.2% (n = 360,000). AID 504652, 2011; in the data active = activity change below about -30%; note: % is set by controls: 0 for no effect and ±100 for the full control effect
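Antagonism measured as reduced calcium response to an EC80 dopamine addition following 180 s compound pre-read; cells were inducible HEK293 Trex D1 plated overnight at 30 C, read kinetically at 1 cycle/sec.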
D1 potentiator = Potentiators of Human D1 Dopamine Receptor: qHTS | HEK293 TREx D1 cells, calcium flux, dopamine EC20 potentiation | potentiation, % at 10 µM | actives 0.036% (n = 360,000) | AID 504651, 2011; in the data active = potentiation above about 30%; note: 0% is about no effect
D1 agonist = Allosteric Agonists of the Human D1 Dopamine Receptor: qHTS | HEK293 T-REx D1 cells, calcium flux, agonist mode | activation, % at 2 µM | actives 1% (n = 360,000); note: 0% is about no effect
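Inducible HEK293 T-REx D1 cells, force-coupled to calcium signalling, were plated at 4000 cells/well with tetracycline and held overnight at 30 C. After no-wash calcium dye loading, compound-evoked calcium rise over 180 s flagged agonists.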
TRHR PAM = qHTS for Small Molecule Agonists and Allosteric Enhancers of Human TRH Receptor: Primary Screen for Enhancers | Thyrotropin-releasing hormone receptor (Homo sapiens), P34981 | TRHR cells, fluo-8 calcium fluorescence, EC20 TRH enhancement | enhancement, % at 2 µM | actives 0.66% (n = 360,000); in the data active = enhancement above about 30%; note: 0% is about no effect
Target sequence (P34981 whole entry, looked up): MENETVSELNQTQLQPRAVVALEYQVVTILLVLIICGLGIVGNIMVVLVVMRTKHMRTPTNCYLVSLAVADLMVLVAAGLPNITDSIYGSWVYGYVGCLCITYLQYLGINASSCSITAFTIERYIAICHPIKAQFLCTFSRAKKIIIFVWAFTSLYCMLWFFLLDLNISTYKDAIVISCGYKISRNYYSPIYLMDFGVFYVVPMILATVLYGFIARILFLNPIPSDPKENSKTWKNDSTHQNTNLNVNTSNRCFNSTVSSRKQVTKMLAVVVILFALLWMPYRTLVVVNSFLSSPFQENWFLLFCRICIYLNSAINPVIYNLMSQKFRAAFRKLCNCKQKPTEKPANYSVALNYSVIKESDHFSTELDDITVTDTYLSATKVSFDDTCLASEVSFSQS
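TRHR-expressing cells loaded with fluo-8 calcium dye were read kinetically (ex 480/em 530) during compound addition, then stimulated with an EC20 of TRH (10 nM final). Enhancement of the Gq-mediated intracellular calcium response was scored.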
TRHR ag = qHTS for Small Molecule Agonists and Allosteric Enhancers of Human TRH Receptor: Primary Screen for Agonists. AID 493084, 2011. activation, % at 2 µM. actives 0.18% (n = 360,000). TRHR cells, calcium flux fluo-8, FDSS agonist mode. Thyrotropin-releasing hormone receptor (Homo sapiens), P34981; note: 0% is about no effect
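Steps: seed TRHR cells overnight; add fluo-8 no-wash Ca dye, RT 30 min–1.5 h; record 10 s baseline; pin-transfer compounds; monitor fluorescence 1 cycle/s for the agonist window. Calcium increases flag candidate agonists.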
Starred values were filed as active, the others as inactive; · = not tested or not shown; ! = not confirmed by another sample. Cut-off read from the data, not from the text of the source, unless noted: active = activation above about 30%; inactive = the rest.

SMILES | D1 antagonist | D1 potentiator | D1 agonist | TRHR PAM | TRHR ag
O=C(O)Cn1c2ccccc2c2n[nH]c(=S)nc21 | -33* | -6 | 0 | -2 | 0
O=C(CCS(=O)(=O)c1cccc2nonc12)Nc1ccc(F)cc1F | 10 | -4 | 7 | -4 | 0
CC1(c2cccc(Br)c2)NC(=O)N(CC(=O)NCC2CCCO2)C1=O (stereo unspecified) | 0 | 1 | 3 | 19 | 0
CCCNC(=O)C/C(C)=N/NC(=O)COc1ccc(C)cc1Br | -7 | 3 | 20 | 20 | 0
CCCCCn1c(=O)[nH]c2cc(C(=O)NCc3ccccn3)ccc2c1=O | -9 | -4 | 2 | 16 | 0
Cc1ccc(S(=O)(=O)c2[nH]c(-c3ccccc3)nc2SCC(N)=O)cc1 | 6 | 0 | 0 | 4 | 0
O=C(Nc1ccc(Br)cc1)c1cccc(N2C(=O)C3CCCCC3C2=O)c1 (stereo unspecified) | -14 | -5 | 8 | -3 | 0
Oc1ccc(/C=C/c2ccc3ccccc3n2)cc1 | 9 | -5 | 2 | 1 | 0
O=C(NC1CCCCCCC1)c1ccco1 | -31* | -5 | 3 | 1 | 0
O=C(c1ccc2c(c1)N(Cc1ccccc1)C(=O)c1ccccc1S2(=O)=O)N1CCc2ccccc21 | 6 | 1 | 3 | 2 | 0
CCOc1ccccc1C1C(C(=O)Nc2ccccc2)=C(C)Nc2c(C(=O)Nc3ccc(F)cc3)cnn21 (stereo unspecified) | 6 | -1 | 1 | -8 | -1
COc1cc(CCC(=O)OCC(=O)c2ccc[nH]2)cc(OC)c1OC | -42* | · | 6 | 5 | 0
Cc1cccc(NC(=O)CC2C(=O)NCCN2C(=O)Nc2ccc(Cl)cc2)c1 (stereo unspecified) | -17 | -3 | 10 | 9 | 1
CCc1ccc(NC(=S)N2CCN(c3cccc(OC)c3)CC2)cc1 | -31* | -5 | 9 | 13 | -1
CC(=O)c1cccc(CN(C)CC2CCCN(CCc3ccccc3C)C2)c1 (stereo unspecified) | -66* | -9 | 4 | -4 | 0
CCCN(CCC)c1nc(-c2ccccn2)nc2ccccc12 | 25 | -3 | 0 | 2 | -1
COc1ccc(-c2c(C)c3ccc(O)c(CN4CCOCC4)c3oc2=O)cc1OC | 6 | -2 | 0 | -3 | -1
COc1ccc(-c2cc(C(F)(F)F)nc(NCc3ccccc3)n2)cc1OC | 7 | 0 | 1 | -4 | 0
CCCCn1c(=N)n(CCCOc2ccc(F)cc2)c2ccccc21 | -5 | -7 | 79* | 4 | -1
CC(C)C1N(C(=O)CN2CCCC2)CCN1S(=O)(=O)c1ccccc1 (stereo unspecified) | -45* | -12 | 5 | -2 | 1
COc1ccc(C(=O)NCCN2CCOCC2)cc1S(=O)(=O)Nc1ccc(C)cc1 | -36* | 10 | 6 | 0 | 0
CC(C)Cn1cnc2sc3c(c2c1=N)CCCC3 | 4 | -4 | 7 | -3 | 1
COc1ccccc1/C=N/NC(=O)c1ccc(NC(=O)c2ccccc2Br)cc1 | -28 | -2 | 10 | 4 | 0
Cc1nnc(SCC(=O)NC(C)(C)C)n1NCc1c(F)cccc1Cl | 8 | 0 | 2 | 7 | -1
CNc1nc(-c2ccc([N+](=O)[O-])cc2)cs1 | -5 | -7 | 2 | -16 | -1
SMILES | D1 antagonist | D1 potentiator | D1 agonist | TRHR PAM | TRHR ag
CCC(=O)N1CCc2cc(S(=O)(=O)NC(CC(C)C)C(=O)NCc3cccc(OC)c3)ccc21 (stereo unspecified) | 8 | 0 | 1 | -7 | -1
Cc1ccc(NC(=O)CN(C)C(=O)CSc2nc3ccccc3c(=O)n2Cc2ccco2)cc1 | -33* | -2 | 3 | 1 | 0
Cc1ccc(S(=O)(=O)n2ccc(OC(=O)c3cccs3)n2)cc1 | -26 | -4 | 30* | -6 | 0
COc1ccc(N(CC(=O)NC(C)c2ccccc2)S(=O)(=O)c2c(C)nn(C)c2C)cc1 (stereo unspecified) | -1 | -2 | 0 | -1 | 0
CC(C)(C)c1ccc(NC(=O)C2=CC=CN3CCS(=O)(=O)N=C23)cc1 | -8 | 0 | 3 | 6 | 0
Cc1ccccc1Nc1c(-c2ccc(Cl)s2)nc2cccc(C)n12 | 12 | 0 | 1 | -3 | -1
O=C1c2cccc([N+](=O)[O-])c2C(=O)N1c1c[nH]c(=O)[nH]c1=O | -11 | 1 | 1 | 30* | 0
Cc1ccc(NC(=O)C2CCN(S(=O)(=O)c3ccc4c(c3)NC(=O)C(C)S4)CC2)cc1C (stereo unspecified) | -27 | 7 | 7 | -3 | 0
O=C(CCCCCn1c(=O)[nH]c2ccccc2c1=O)N1CCN(c2cccc(C(F)(F)F)c2)CC1 | 8 | -1 | 1 | 7 | 0
CCOC(=O)N1CCN(S(=O)(=O)c2ccc(OC)c(OC)c2)CC1 | 1 | 1 | 0 | -5 | 1
Cc1cccc(N2CCN(C(=O)c3cc4ccccc4oc3=O)CC2)c1C | -76* | -10 | 4 | -1 | 0
O=C(CN(c1cc(C(F)(F)F)ccc1Cl)S(=O)(=O)c1ccccc1)NCCc1ccccc1 | -4 | -2 | 11 | -5 | -1
COc1cc(CNc2ccc3[nH]c(=O)[nH]c3c2)ccc1OCc1ccccc1F | -3 | -2 | 2 | 7 | 0
CCOC(=O)c1c(C)[nH]c(C(=O)CN2C(=O)NC(C)(c3ccc(C)cc3)C2=O)c1C (stereo unspecified) | 1 | 0 | 54* | 12 | 4
Cc1nc(-n2[nH]c3c(c2=O)CCCC3)[nH]c(=O)c1Cc1ccccc1 | -3 | 1 | 61* | 4 | 0
CCn1c(C)[n+](CCOCC[n+]2c(C)n(CC)c3cc(Cl)c(Cl)cc32)c2cc(Cl)c(Cl)cc21 | -48* | -5 | 0 | -6 | 0
COc1ccc(N(Cc2ccccc2)S(=O)(=O)c2cccc(C(=O)NCC3CCCO3)c2)cc1 (stereo unspecified) | -37* | -5 | 14 | -6 | -1
COc1cc(OC)c2c(c1)C(=O)OC2OC (stereo unspecified) | 12 | -1 | 1 | 36* | 0
COc1ccc(C2Nc3ccc4ccccc4c3-c3c2c(=O)oc2ccccc32)cc1 (stereo unspecified) | -3 | 0 | 4 | -2 | 0
Cc1nnnn1/C(=C\c1ccccc1)C(=O)OCC(=O)NC(C)(C)C | 20 | -4 | 2 | 33* | 0
